{"source": "PubChem BioAssay (NCATS)", "note": "Results filed as inconclusive are left out. Activity calls are given as the source filed them. Calls come from the whole dose curve; as a rule, active = well fitted inhibition curve with a large enough effect; inconclusive = small, poorly fitted or top-dose-only effect, or effect the other way; inactive = flat fitted curve, though single readings scatter. % is set by controls: 0 for no effect and ±100 for the full control effect.", "data": [{"target": "ATP-dependent 6-phosphofructokinase (Trypanosoma brucei brucei) (UniProt O15648)", "sequence (O15648 whole entry, looked up)": "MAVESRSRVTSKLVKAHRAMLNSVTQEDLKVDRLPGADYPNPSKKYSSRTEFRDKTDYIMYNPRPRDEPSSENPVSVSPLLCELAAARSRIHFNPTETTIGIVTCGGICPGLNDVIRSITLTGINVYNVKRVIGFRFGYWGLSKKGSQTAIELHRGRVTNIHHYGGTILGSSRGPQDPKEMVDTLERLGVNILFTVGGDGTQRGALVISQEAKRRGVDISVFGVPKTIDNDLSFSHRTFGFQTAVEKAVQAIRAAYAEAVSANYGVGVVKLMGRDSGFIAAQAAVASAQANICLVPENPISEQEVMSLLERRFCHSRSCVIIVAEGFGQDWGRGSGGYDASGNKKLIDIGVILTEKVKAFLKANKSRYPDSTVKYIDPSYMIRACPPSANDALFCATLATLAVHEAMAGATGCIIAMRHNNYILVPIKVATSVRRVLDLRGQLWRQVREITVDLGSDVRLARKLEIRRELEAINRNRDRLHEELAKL", "experiment": "qHTS Assay to Find Inhibitors of T. brucei phosphofructokinase: hit validation (AID 492961);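 note: luminescence reports ADP formed as PFK phosphorylates fructose-6-phosphate with ATP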", "details": "T. brucei PFK, ADP-Glo luminescence; series mostly up to 51.4 µM; activity change, negative = inhibition: at the top concentration", "in_short": "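Reaction: 0.1 M triethanolamine pH 8.0, 5 mM MgCl2, F6P 0.5 mM, ATP 0.1 mM, PFK 1.25 nM, 45 min RT. Read-out: ADP-Glo luminescence. Analysis: concentration-response fits, classed by r2 and efficacy.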", "values": [{"smiles": "COc1cc2c(cc1OC)[C@@H](Cc1cc(OC)c(OC)c(OC)c1)[N+](C)(CCCOC(=O)CC/C=C/CCC(=O)OCCC[N+]1(C)CCc3cc(OC)c(OC)cc3[C@H]1Cc1cc(OC)c(OC)c(OC)c1)CC2", "note": "(stereo partly specified)", "activity change, negative = inhibition": "-0.57% (inactive)"}, {"smiles": "O=C(O)CCC/C=C\\C[C@@H]1[C@@H](/C=C/[C@@H](O)COc2cccc(C(F)(F)F)c2)[C@H](O)C[C@@H]1O", "activity change, negative = inhibition": "-0.102% (inactive)"}, {"smiles": "O=P(O)(O)OC[C@H]1O[C@](O)(COP(=O)(O)O)[C@@H](O)[C@@H]1O", "activity change, negative = inhibition": "24% (inactive)"}, {"smiles": "NCCO/C=C/[C@H](N)C(=O)O", "activity change, negative = inhibition": "0.806% (inactive)"}, {"smiles": "CC[C@H]1OC(=O)[C@H](C)[C@@H](O[C@H]2C[C@@](C)(OC)[C@@H](O)[C@H](C)O2)[C@H](C)[C@@H](O[C@@H]2O[C@H](C)C[C@H](N(C)C)[C@H]2O)[C@](C)(O)C[C@@H](C)CN(C)[C@H](C)[C@@H](O)[C@]1(C)O", "activity change, negative = inhibition": "6.63% (inactive)"}, {"smiles": "O=P(O)(O)OP(=O)(O)O", "activity change, negative = inhibition": "-13.3% (inactive)"}, {"smiles": "O=P(O)(O)OP(=O)(O)OP(=O)(O)O", "activity change, negative = inhibition": "3.06% (inactive)"}, {"smiles": "O=C1NCCN1c1ncc([N+](=O)[O-])s1", "activity change, negative = inhibition": "3.39% [at 24.3 µM] (inactive)"}, {"smiles": "C=CCN1CCCC1CNC(=O)c1cc(S(N)(=O)=O)cc(OC)c1OC", "note": "(stereo unspecified)", "activity change, negative = inhibition": "4.49% (inactive)"}, {"smiles": "CCN(CC)CCCC(C)Nc1cc(/C=C/c2ccccc2Cl)nc2cc(Cl)ccc12", "note": "(stereo unspecified)", "activity change, negative = inhibition": "3.57% (inactive)"}, {"smiles": "[O-][N+](=Nc1ccccc1)c1ccccc1", "activity change, negative = inhibition": "-3.87% (inactive)"}, {"smiles": "CC1CC(OC(=O)C(O)c2ccccc2)CC(C)(C)C1", "note": "(stereo unspecified)", "activity change, negative = inhibition": "-4.07% (inactive)"}, {"smiles": "CCCCCCCCCCCCCCCCCC[N+](C)(C)CCC[Si](OC)(OC)OC", "activity change, negative = inhibition": "3.66% (inactive)"}, {"smiles": "O=C(O)COc1ccccc1/C=N/NC(=O)c1ccncc1", "activity change, negative = inhibition": "-9.63% (inactive)"}, {"smiles": "O=S(=O)(O)CCCS(=O)(=O)O", "activity change, negative = inhibition": "-0.758% (inactive)"}, {"smiles": "C=CCOc1ccc(CC(=O)O)cc1Cl", "activity change, negative = inhibition": "4.11% (inactive)"}, {"smiles": "CC1(O)CCC(C(C)(C)O)CC1", "note": "(stereo unspecified)", "activity change, negative = inhibition": "6.76% (inactive)"}, {"smiles": "CCCc1ccc(C(=O)O)cc1", "activity change, negative = inhibition": "8.91% (inactive)"}, {"smiles": "OC1OC[C@@H](O)[C@H](O)[C@@H]1O", "note": "(stereo partly specified)", "activity change, negative = inhibition": "-1.73% (inactive)"}, {"smiles": "C=C(C)C1CC=C(C)CC1", "note": "(stereo unspecified)", "activity change, negative = inhibition": "1.64% (inactive)"}, {"smiles": "CSCCC(N)C(=O)O", "note": "(stereo unspecified)", "activity change, negative = inhibition": "-4.76% (inactive)"}, {"smiles": "Cc1c(C)c2c(c(C)c1OC(=O)CCC(=O)O)CC[C@@](C)(CCC[C@H](C)CCC[C@H](C)CCCC(C)C)O2", "activity change, negative = inhibition": "-0.925% (inactive)"}, {"smiles": "O=C1c2ccccc2C(=O)C1c1ccc(F)cc1", "activity change, negative = inhibition": "-0.422% (inactive)"}, {"smiles": "Cc1ccc(S(=O)(=O)NCl)cc1", "activity change, negative = inhibition": "-8.47% (inactive)"}, {"smiles": "CN1CCc2c(c3ccccc3n2Cc2ccccc2)C1", "activity change, negative = inhibition": "-8.94% [at 24.3 µM] (inactive)"}, {"smiles": "O=C(O)CCCC/C=C(\\c1ccccc1)c1cccnc1", "activity change, negative = inhibition": "11.3% (inactive)"}, {"smiles": "OC/C=C/c1ccccc1", "activity change, negative = inhibition": "-2.16% (inactive)"}, {"smiles": "O=C(O)CCC/C=C\\C[C@@H]1[C@@H](/C=C/[C@@H](O)COc2cccc(Cl)c2)[C@H](O)C[C@@H]1O", "activity change, negative = inhibition": "-18% (inactive)"}, {"smiles": "CC1CCCCN1CCCOC(=O)c1ccccc1", "note": "(stereo unspecified)", "activity change, negative = inhibition": "-7.94% (inactive)"}, {"smiles": "C=CC[N+]1([C@H]2C[C@H]3[C@@H]4CC[C@H]5C[C@H](O)[C@@H](N6CCOCC6)C[C@]5(C)[C@H]4CC[C@]3(C)[C@H]2OC(C)=O)CCCC1", "activity change, negative = inhibition": "4.04% (inactive)"}, {"smiles": "CCOc1ccc(NC(=S)Nc2ccc(OCC)cc2)cc1", "activity change, negative = inhibition": "-6.78% (inactive)"}, {"smiles": "C[C@H](CCC(=O)O)[C@H]1CC[C@H]2[C@@H]3CC[C@@H]4C[C@H](O)CC[C@]4(C)[C@H]3C[C@H](O)[C@]12C", "activity change, negative = inhibition": "-6.93% (inactive)"}, {"smiles": "CC(C)CCC[C@@H](C)[C@H]1CC[C@H]2[C@@H]3CC[C@@H]4C[C@H](O)CC[C@]4(C)[C@H]3CC[C@]12C", "activity change, negative = inhibition": "14.5% (inactive)"}, {"smiles": "CC(C)(Oc1ccc(C2CCCc3ccccc32)cc1)C(=O)O", "note": "(stereo unspecified)", "activity change, negative = inhibition": "0% (inactive)"}, {"smiles": "CNC(=O)OCc1cccc(COC(=O)NC)n1", "activity change, negative = inhibition": "-2.44% (inactive)"}, {"smiles": "COC1=C(OC)C(=O)C(C/C=C(\\C)CC/C=C(\\C)CC/C=C(\\C)CC/C=C(\\C)CC/C=C(\\C)CC/C=C(\\C)CC/C=C(\\C)CC/C=C(\\C)CC/C=C(\\C)CCC=C(C)C)=C(C)C1=O", "activity change, negative = inhibition": "-0.31% (inactive)"}]}]}
